# Measurements reported in paper PMC7862700, “An all-to-all approach to the identification of sequence-specific readers for epigenetic DNA modifications on cytosine”.
# Assays:
# Experiment in all cases: DAPPL (digital affinity profiling via proximity ligation, sequencing); 10 mM Tris-HCl pH 7.5, 50 mM NaCl, 1 mM DTT, 4% glycerol, room temperature, 30 min; GST-TFs on glutathione beads, 16-mer random dsDNA library, 0.1% formaldehyde crosslink after washing; high values mean tight binding
# Conditions in all cases: protein: recombinant; tags: N-terminal GST; dsDNA, one strand shown
# [1] = molecular target: T1, FLI1 (Homo sapiens, UniProt Q01543 1-452)
# T1 sequence: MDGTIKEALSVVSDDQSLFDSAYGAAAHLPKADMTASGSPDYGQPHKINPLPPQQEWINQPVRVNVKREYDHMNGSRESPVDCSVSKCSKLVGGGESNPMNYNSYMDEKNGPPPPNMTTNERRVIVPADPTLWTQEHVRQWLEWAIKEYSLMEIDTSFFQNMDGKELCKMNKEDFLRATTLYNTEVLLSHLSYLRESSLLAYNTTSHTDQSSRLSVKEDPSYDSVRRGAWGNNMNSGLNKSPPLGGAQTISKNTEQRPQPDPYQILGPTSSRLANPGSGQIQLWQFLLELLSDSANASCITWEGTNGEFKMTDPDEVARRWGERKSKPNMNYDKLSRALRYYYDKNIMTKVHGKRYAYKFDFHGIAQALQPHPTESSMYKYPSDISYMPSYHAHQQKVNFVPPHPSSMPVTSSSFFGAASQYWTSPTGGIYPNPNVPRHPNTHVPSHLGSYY
# How it was run: (§1)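 Binding signal is given per hexamer as its read frequency for a factor divided by its frequency in the tag-only sample. GST-fused human transcription factors were expressed in yeast, captured on glutathione beads, barcoded with DNA and pooled with that sample, then incubated with 200 nmole of a 16-mer random double-stranded DNA library in Tris/NaCl/DTT/glycerol buffer for 30 min at room temperature. The pools were then washed, crosslinked, proximity-ligated, amplified by PCR and sequenced on an Illumina NextSeq500.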
# [2] = molecular target: T2, ELK1 (Homo sapiens, UniProt P19419 1-428)
# T2 sequence: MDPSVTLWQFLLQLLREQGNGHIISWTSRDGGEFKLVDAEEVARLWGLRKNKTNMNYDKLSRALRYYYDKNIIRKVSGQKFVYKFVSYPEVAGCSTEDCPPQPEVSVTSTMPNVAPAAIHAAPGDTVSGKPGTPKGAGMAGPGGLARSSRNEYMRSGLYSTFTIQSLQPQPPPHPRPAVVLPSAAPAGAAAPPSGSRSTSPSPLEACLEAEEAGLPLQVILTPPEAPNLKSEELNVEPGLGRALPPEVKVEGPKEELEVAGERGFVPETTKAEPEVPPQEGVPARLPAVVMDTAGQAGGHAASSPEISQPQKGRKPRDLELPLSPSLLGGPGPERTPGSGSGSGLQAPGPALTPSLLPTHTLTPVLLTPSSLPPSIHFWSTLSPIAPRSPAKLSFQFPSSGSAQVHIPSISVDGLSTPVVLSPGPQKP
# How it was run: as §1
# [3] = molecular target: T3, GABPA (Homo sapiens, UniProt Q06546 1-454)
# T3 sequence: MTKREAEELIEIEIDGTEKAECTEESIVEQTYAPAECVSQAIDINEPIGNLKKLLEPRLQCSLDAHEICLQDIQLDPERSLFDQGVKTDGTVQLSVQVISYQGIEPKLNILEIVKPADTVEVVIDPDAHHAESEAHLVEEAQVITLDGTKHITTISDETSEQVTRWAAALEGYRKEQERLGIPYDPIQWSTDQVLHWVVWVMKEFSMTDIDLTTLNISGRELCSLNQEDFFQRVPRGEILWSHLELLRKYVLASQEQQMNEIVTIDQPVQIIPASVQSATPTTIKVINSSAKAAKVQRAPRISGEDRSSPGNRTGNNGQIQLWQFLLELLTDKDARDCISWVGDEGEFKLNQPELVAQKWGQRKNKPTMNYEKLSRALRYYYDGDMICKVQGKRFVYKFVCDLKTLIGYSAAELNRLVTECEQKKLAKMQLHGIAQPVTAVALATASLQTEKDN
# How it was run: as §1
# [4] = molecular target: T4, ERG (Homo sapiens, UniProt P11308 1-479)
# T4 sequence: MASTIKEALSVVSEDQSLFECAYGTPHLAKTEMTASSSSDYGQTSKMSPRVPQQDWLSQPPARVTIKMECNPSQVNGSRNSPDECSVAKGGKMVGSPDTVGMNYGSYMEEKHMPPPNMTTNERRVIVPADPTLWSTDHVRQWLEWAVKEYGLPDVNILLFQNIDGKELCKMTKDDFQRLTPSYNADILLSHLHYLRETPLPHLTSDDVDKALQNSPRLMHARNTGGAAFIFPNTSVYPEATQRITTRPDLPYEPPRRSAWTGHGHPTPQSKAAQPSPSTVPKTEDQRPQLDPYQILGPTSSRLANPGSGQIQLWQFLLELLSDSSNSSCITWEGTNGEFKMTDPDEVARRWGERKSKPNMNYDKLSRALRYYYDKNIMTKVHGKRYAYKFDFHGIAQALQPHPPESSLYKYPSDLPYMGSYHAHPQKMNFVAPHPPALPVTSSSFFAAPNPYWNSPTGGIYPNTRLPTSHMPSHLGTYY
# How it was run: as §1
# [5] = molecular target: ELF1 (Homo sapiens, UniProt P32519 1-619)
# ELF1, sequence (P32519 whole entry): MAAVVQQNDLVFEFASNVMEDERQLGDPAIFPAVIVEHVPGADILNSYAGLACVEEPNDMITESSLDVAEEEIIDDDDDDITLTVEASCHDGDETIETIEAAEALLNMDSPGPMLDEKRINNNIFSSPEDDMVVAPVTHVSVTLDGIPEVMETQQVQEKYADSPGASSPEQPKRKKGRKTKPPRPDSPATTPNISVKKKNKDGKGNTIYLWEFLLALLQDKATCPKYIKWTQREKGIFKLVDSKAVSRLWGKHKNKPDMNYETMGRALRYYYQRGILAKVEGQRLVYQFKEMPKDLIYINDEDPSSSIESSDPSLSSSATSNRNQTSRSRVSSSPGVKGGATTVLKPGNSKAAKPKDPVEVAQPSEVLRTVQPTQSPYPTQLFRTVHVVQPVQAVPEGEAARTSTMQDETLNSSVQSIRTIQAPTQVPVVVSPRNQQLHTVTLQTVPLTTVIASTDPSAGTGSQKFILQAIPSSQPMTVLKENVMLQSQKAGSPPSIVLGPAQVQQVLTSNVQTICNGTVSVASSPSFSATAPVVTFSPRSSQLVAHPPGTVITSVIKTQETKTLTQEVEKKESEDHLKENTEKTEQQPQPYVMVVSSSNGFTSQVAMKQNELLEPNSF
# How it was run: as §1
# [6] = molecular target: T5, EHF (Homo sapiens, UniProt Q9NZC4 1-300)
# T5 sequence: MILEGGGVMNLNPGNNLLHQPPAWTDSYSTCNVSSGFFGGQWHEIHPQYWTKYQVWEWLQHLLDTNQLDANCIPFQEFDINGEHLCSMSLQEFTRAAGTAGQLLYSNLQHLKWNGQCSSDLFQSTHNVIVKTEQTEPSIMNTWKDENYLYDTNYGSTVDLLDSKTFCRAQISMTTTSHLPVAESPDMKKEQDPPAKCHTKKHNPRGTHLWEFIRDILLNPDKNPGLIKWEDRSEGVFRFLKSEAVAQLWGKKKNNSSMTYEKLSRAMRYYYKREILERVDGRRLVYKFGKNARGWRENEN
# How it was run: as §1
# [7] = molecular target: SPI1 (Homo sapiens, UniProt P17947 1-270)
# How it was run: as §1
# [8] = molecular target: SPIB (Homo sapiens, UniProt Q01892 1-262)
# SPIB, sequence (Q01892 whole entry): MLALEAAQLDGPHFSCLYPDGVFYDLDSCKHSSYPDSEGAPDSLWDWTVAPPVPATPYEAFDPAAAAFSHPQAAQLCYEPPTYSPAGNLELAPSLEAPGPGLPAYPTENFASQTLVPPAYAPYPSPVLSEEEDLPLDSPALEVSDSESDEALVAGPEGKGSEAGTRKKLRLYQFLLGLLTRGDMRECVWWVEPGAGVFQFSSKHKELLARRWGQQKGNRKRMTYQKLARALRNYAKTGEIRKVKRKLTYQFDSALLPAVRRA
# How it was run: as §1
# [9] = molecular target: T6, ELK3 (Homo sapiens, UniProt P41970 1-407)
# T6 sequence: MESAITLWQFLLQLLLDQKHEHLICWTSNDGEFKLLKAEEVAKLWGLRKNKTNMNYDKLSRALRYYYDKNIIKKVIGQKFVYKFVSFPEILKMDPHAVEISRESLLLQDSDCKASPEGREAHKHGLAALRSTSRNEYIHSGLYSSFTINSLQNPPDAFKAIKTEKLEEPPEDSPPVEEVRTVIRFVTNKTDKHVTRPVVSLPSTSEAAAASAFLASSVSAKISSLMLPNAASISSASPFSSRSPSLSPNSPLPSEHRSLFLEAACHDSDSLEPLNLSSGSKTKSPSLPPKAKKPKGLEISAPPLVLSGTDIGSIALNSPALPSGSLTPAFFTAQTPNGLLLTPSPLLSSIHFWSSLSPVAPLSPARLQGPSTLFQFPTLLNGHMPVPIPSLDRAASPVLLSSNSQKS
# How it was run: as §1
# [10] = molecular target: T7, FEV (Homo sapiens, UniProt Q99581 1-238)
# T7 sequence: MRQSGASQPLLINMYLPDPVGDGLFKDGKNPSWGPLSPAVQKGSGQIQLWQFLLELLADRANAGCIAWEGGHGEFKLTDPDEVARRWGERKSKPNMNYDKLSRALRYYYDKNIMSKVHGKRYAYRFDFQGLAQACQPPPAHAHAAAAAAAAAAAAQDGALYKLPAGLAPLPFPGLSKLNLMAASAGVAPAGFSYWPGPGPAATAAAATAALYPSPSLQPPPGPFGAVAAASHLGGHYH
# How it was run: as §1
# [11] = molecular target: ETV5 (Homo sapiens, UniProt P41161 1-510)
# ETV5, sequence (P41161 whole entry): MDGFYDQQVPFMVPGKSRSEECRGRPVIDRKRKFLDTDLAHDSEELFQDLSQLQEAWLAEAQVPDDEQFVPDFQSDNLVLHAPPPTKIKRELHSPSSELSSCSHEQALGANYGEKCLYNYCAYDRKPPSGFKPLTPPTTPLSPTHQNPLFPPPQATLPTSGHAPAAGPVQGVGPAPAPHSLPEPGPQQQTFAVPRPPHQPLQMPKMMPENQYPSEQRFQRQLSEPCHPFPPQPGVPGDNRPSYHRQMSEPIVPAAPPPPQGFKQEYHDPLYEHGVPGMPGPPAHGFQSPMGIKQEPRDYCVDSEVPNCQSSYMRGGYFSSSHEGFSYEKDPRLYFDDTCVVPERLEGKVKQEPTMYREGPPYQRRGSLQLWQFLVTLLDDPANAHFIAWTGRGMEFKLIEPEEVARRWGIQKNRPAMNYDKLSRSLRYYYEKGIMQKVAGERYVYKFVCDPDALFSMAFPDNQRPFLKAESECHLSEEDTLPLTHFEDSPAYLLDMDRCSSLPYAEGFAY
# How it was run: as §1
# [12] = molecular target: T8, SPIC (Homo sapiens, UniProt Q8N5J4 1-248)
# T8 sequence: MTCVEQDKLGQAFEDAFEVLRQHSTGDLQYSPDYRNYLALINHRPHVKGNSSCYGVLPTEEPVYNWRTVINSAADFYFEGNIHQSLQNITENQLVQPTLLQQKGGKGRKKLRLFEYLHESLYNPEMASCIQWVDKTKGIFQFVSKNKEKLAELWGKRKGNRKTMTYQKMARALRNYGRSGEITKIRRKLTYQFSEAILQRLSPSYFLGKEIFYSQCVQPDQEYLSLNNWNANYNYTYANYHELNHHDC
# How it was run: as §1
# [13] = molecular target: ELF4 (Homo sapiens, UniProt Q99607 1-663)
# ELF4, sequence (Q99607 whole entry): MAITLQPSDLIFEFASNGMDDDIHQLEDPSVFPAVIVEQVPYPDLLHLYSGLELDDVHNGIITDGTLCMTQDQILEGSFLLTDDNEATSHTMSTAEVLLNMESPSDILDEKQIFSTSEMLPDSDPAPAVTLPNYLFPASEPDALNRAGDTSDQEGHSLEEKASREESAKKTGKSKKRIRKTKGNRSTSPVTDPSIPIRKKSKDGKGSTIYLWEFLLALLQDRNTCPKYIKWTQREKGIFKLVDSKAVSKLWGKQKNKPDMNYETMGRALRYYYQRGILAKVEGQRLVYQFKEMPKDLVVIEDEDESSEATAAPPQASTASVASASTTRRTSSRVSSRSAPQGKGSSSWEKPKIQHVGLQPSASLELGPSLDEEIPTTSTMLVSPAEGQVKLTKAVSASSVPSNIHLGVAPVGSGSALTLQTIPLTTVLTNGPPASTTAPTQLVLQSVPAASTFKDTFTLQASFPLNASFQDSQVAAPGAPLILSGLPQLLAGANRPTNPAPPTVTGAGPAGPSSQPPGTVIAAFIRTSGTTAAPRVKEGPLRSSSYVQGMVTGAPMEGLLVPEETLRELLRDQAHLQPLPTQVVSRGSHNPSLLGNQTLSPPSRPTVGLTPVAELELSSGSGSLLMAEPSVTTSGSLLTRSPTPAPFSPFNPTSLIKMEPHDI
# How it was run: as §1
# [14] = molecular target: T9, ELK4 (Homo sapiens, UniProt P28324-2 1-405)
# T9 sequence: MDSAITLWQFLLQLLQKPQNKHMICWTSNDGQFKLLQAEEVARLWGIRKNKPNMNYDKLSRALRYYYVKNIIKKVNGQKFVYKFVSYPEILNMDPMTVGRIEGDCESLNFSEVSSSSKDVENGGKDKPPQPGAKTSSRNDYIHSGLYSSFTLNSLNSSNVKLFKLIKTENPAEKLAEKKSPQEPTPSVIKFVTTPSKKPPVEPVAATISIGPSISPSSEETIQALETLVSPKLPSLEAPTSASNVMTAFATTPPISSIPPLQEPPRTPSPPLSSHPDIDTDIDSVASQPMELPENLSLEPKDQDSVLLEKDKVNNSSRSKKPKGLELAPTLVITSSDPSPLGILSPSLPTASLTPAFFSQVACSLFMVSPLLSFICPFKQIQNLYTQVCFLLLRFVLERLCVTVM
# How it was run: as §1
# [15] = molecular target: T10, ETV2 (Homo sapiens, UniProt O00321 1-342)
# T10 sequence: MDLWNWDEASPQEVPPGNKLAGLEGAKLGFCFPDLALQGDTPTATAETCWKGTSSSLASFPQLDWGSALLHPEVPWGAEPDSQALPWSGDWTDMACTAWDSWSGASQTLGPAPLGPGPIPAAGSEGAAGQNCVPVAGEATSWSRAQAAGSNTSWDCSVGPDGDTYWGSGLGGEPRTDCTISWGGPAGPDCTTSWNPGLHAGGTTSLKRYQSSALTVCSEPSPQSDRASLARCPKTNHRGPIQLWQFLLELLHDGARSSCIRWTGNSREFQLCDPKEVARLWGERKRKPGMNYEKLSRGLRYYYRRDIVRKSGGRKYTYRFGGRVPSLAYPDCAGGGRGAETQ
# How it was run: as §1
# [16] = molecular target: T11, ELF3 (Homo sapiens, UniProt P78545 1-371)
# T11 sequence: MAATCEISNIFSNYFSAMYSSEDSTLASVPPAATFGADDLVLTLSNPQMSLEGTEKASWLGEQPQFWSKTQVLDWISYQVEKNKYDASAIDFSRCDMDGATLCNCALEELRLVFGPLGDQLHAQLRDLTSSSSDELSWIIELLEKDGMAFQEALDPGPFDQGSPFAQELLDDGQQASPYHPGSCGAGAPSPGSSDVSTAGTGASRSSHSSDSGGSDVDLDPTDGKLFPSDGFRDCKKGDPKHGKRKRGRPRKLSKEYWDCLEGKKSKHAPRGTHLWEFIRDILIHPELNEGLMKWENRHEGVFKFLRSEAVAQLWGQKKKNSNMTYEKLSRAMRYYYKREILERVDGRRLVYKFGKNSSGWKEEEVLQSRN
# How it was run: as §1
# [17] = molecular target: ETV1 (Homo sapiens, UniProt P50549 1-477)
# ETV1, sequence (P50549 whole entry): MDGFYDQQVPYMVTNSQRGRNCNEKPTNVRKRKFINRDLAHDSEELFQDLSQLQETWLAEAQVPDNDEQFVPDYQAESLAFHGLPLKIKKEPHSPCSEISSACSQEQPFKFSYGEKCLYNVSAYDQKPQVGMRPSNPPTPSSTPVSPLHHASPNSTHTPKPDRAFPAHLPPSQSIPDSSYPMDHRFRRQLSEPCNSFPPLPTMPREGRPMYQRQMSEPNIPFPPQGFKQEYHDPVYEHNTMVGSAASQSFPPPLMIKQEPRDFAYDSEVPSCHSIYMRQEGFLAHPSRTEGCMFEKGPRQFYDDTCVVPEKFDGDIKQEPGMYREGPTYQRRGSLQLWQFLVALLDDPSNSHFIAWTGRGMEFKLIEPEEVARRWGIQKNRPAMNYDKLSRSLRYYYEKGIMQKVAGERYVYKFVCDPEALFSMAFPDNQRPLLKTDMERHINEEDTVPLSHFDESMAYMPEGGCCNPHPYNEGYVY
# How it was run: as §1
Sequence,binding signal [1],binding signal [2],binding signal [3],binding signal [4],binding signal [5],binding signal [6],binding signal [7],binding signal [8],binding signal [9],binding signal [10],binding signal [11],binding signal [12],binding signal [13],binding signal [14],binding signal [15],binding signal [16],binding signal [17]
CCCATC,"1.19 fold enrichment (6-mer frequency, TF over GST control)","1.18 fold enrichment (6-mer frequency, TF over GST control)","1.17 fold enrichment (6-mer frequency, TF over GST control)","1.11 fold enrichment (6-mer frequency, TF over GST control)","1.12 fold enrichment (6-mer frequency, TF over GST control)","1.17 fold enrichment (6-mer frequency, TF over GST control)","1.11 fold enrichment (6-mer frequency, TF over GST control)","1.18 fold enrichment (6-mer frequency, TF over GST control)","1.21 fold enrichment (6-mer frequency, TF over GST control)","1.06 fold enrichment (6-mer frequency, TF over GST control)","1.16 fold enrichment (6-mer frequency, TF over GST control)","1.27 fold enrichment (6-mer frequency, TF over GST control)","1.17 fold enrichment (6-mer frequency, TF over GST control)","1.3 fold enrichment (6-mer frequency, TF over GST control)","1.04 fold enrichment (6-mer frequency, TF over GST control)","1.09 fold enrichment (6-mer frequency, TF over GST control)","1.18 fold enrichment (6-mer frequency, TF over GST control)"
CTCCGT,"1.32 fold enrichment (6-mer frequency, TF over GST control)","1.28 fold enrichment (6-mer frequency, TF over GST control)","1.22 fold enrichment (6-mer frequency, TF over GST control)","1.16 fold enrichment (6-mer frequency, TF over GST control)","1.21 fold enrichment (6-mer frequency, TF over GST control)","1.15 fold enrichment (6-mer frequency, TF over GST control)","1.19 fold enrichment (6-mer frequency, TF over GST control)","1.13 fold enrichment (6-mer frequency, TF over GST control)","1.38 fold enrichment (6-mer frequency, TF over GST control)","1.14 fold enrichment (6-mer frequency, TF over GST control)","1.24 fold enrichment (6-mer frequency, TF over GST control)","1.14 fold enrichment (6-mer frequency, TF over GST control)","1.3 fold enrichment (6-mer frequency, TF over GST control)","1.37 fold enrichment (6-mer frequency, TF over GST control)","1.17 fold enrichment (6-mer frequency, TF over GST control)","1.13 fold enrichment (6-mer frequency, TF over GST control)","1.15 fold enrichment (6-mer frequency, TF over GST control)"
